Experimental data taken from paper PMC5540273 (PLoS ONE, 2017).

What was measured:
Conditions in all cases: concentration: 1 μM, replicates: in singlicate; n = 1
SRPK1 = system: SRPK1
SRPK2 = system: SRPK2
SRPK3 = system: SRPK3
STK16 = system: STK16
STK33 = system: STK33
STK35 = system: STK35
STK36 = system: STK36
STK39 = system: STK39
SYK = system: SYK
SgK110 = system: SgK110
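Note: KINOMEscan kinase panel screen.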

| SMILES | %Inh (SRPK1) [%] | %Inh (SRPK2) [%] | %Inh (SRPK3) [%] | %Inh (STK16) [%] | %Inh (STK33) [%] | %Inh (STK35) [%] | %Inh (STK36) [%] | %Inh (STK39) [%] | %Inh (SYK) [%] | %Inh (SgK110) [%] |
| --- | --- | --- | --- | --- | --- | --- | --- | --- | --- | --- |
| Nc1n[nH]c2ncc(-c3ccccc3)cc12 [SB-517081] | 0 | 12 | 12 | 22 | 0 | 0 | 0 | 0 | 8 | 0 |
| Nc1nc(-c2ccccc2F)c(-c2ccnc3ccccc23)s1 [GW560459] | 25 | 0 | 0 | 7 | 0 | 0 | 0 | 1 | 32 | 0 |
| COc1cc2ncn(-c3cc(OCCCc4ccccc4)c(C(N)=O)s3)c2cc1OC [GSK205189] | 27 | 0 | 7 | 13 | 0 | 15 | 0 | 0 | 21 | 0 |
| Cl.c1ccc(Cn2cnc3cc(Nc4ncnc5ccccc45)ccc32)cc1 [GW272142] | 19 | 0 | 0 | 28 | 0 | 0 | 0 | 7 | 11 | 0 |
| COc1cc2nccc(Nc3ccc(OCc4ccc(NC(C)=O)cc4)cc3)c2cc1OC.Cl [GW440135] | 42 | 12 | 23 | 2 | 15 | 3 | 29 | 3 | 6 | 21 |
| Cc1cccc(-c2nc(Nc3ccc4c(cnn4C)c3)c3ccccc3n2)n1 [GW876731] | 0 | 0 | 0 | 5 | 0 | 0 | 2 | 33 | 24 | 6 |
| Nc1ncnc2c1ncn2-c1cccc2ccccc12 [SKF-97184] | 0 | 32 | 12 | 9 | 0 | 0 | 6 | 25 | 0 | 31 |
| CCc1nc(-c2cccc(C)c2)c(-c2ccncc2)s1 | 0 | 0 | 15 | 23 | 0 | 0 | 15 | 0 | 23 | 0 |
| Cc1c(Cn2c(C)nn3c(=O)cc(N4CCO[C@H](C)C4)nc23)cccc1C(F)(F)F [GSK2373690] | 0 | 0 | 0 | 6 | 0 | 2 | 0 | 32 | 25 | 2 |
| C[C@@H]1CC[C@H](C(=O)NC2CCCCC2)CN1c1cc(-c2ccc3c(N)n[nH]c3c2)nc(N)n1 [GSK2291363] | 77 | 5 | 36 | 21 | 57 | 0 | 0 | 0 | 37 | 0 |
| Cn1c(=O)c(F)c(Nc2ccc(I)cc2F)c2c(=O)n(OC[C@H](O)CO)cnc21 | 15 | 13 | 7 | 14 | 0 | 0 | 9 | 32 | 20 | 0 |
| CC(C)(C)c1ccc(C(=O)Nc2cn3cc(-c4ccccc4)ccc3n2)cc1 | 0 | 3 | 0 | 0 | 3 | 47 | 8 | 0 | 0 | 0 |
| COc1cc(Nc2nccc(N3CCC(NC(=O)C(C)c4ccc(Cl)cc4)C3)n2)cc(OC)c1OC (stereo not shown) [GSK1379757] | 26 | 3 | 52 | 39 | 0 | 0 | 0 | 0 | 20 | 0 |
| Nc1nccc2scc(-c3ccc4c(c3)CCN4C(=O)Cc3ccccc3)c12 [GSK2576924] | 28 | 0 | 0 | 4 | 0 | 0 | 0 | 11 | 16 | 0 |
| Cc1ccccc1COc1cc(-n2cnc3cc(Cl)ccc32)sc1C(N)=O [GW813349] | 10 | 34 | 10 | 0 | 30 | 0 | 30 | 0 | 9 | 0 |
| O=C(Nc1n[nH]c2nc(-c3ccccc3)c(Cl)cc12)C1CC1 [SB-734909] | 0 | 27 | 15 | 1 | 0 | 32 | 6 | 0 | 0 | 23 |
| O=C(NCc1cccs1)c1cc(C(=O)c2c(Cl)cccc2Cl)c[nH]1 [GW823670] | 0 | 0 | 0 | 0 | 0 | 0 | 10 | 0 | 6 | 14 |

| SMILES | %Inh (SRPK1) [%] | %Inh (SRPK2) [%] | %Inh (SRPK3) [%] | %Inh (STK16) [%] | %Inh (STK33) [%] | %Inh (STK35) [%] | %Inh (STK36) [%] | %Inh (STK39) [%] | %Inh (SYK) [%] | %Inh (SgK110) [%] |
| --- | --- | --- | --- | --- | --- | --- | --- | --- | --- | --- |
| COc1cc2ncn(-c3cc(OCc4ccc(S(C)(=O)=O)cc4)c(C(N)=O)s3)c2cc1OC [GW869979] | 25 | 0 | 13 | 2 | 27 | 0 | 0 | 0 | 0 | 0 |
| CN1C(=O)C(Nc2cc(Cl)c(O)c(Cl)c2)=C(c2ccc(Cl)cc2)C1=O [SB-404321] | 0 | 0 | 96.2 | 0 | 0 | 0 | 19 | 0 | 0 | 0 |
| CCn1c(-c2nonc2N)nc2ccccc21 [SB-693162/GW549034] | 0 | 0 | 24 | 23 | 15 | 0 | 0 | 37 | 0 | 0 |
| CCC(=O)c1c(-c2ccccc2)c2cc(Cl)ccc2c(=O)n1Cc1cc(S(C)(=O)=O)n(CCC(C)(C)O)n1 | 3 | 53 | 11 | 1 | 8 | 15 | 11 | 0 | 25 | 9 |
| COc1ccc(-c2coc3ccc(-c4nnc(SCc5cccc(C#N)c5)o4)cc23)cc1 | 0 | 0 | 0 | 20 | 0 | 26 | 8 | 0 | 14 | 10 |
| CN1C(=O)C(Nc2ccccc2)=C(c2ccccc2)C1=O [SB-300079] | 0 | 0 | 0 | 0 | 9 | 0 | 0 | 0 | 3 | 0 |
| COc1cc2ncn(-c3cc(OCc4ccncc4Br)c(C(N)=O)s3)c2cc1OC [GW854278] | 44 | 0 | 28 | 14 | 6 | 0 | 1 | 0 | 20 | 0 |
| Cc1cc(Nc2nc(-c3cccc(C)n3)nc3ccccc23)ccn1 [GW872411] | 0 | 0 | 13 | 0 | 0 | 3 | 0 | 0 | 0 | 0 |
| COc1ccc(Nc2nccc(N3CCC(NS(=O)(=O)c4ccc(NC(C)=O)cc4)C3)n2)cc1 (stereo not shown) [GSK1379729] | 35 | 0 | 63 | 19 | 10 | 14 | 3 | 2 | 35 | 4 |
| Cc1ccc(Oc2ccc(Nc3ncnc4cc[nH]c34)cc2C)cn1 | 0 | 0 | 0 | 27 | 0 | 0 | 13 | 15 | 11 | 0 |
| COc1ccc(CNC(=O)NC2CCN(c3ccnc(Nc4ccc(F)cc4)n3)C2)cc1 (stereo not shown) [GSK1379706] | 0 | 80 | 21 | 19 | 14 | 0 | 27 | 13 | 34 | 0 |
| Fc1cccc(CSc2nnc(-c3ccc4c(c3)CCO4)o2)c1 | 1 | 0 | 16 | 0 | 6 | 0 | 16 | 16 | 0 | 13 |
| COc1ccc(-n2cnc3c(N)ncnc32)cc1 [SKF-97236] | 28 | 0 | 15 | 38 | 20 | 0 | 0 | 0 | 18 | 0 |
| COc1cc2nccc(Nc3cccc(Oc4ccccc4)c3)c2cc1OC.Cl [GW284543] | 65 | 0 | 0 | 0 | 0 | 0 | 0 | 1 | 37 | 0 |
| OCCCNc1nccc(-c2c(-c3cccc(C(F)(F)F)c3)nn3cc(C(F)(F)F)ccc23)n1 [GW630813] | 7 | 2 | 0 | 8 | 0 | 0 | 55 | 0 | 0 | 0 |
| O=C(Nc1n[nH]c2cc(-c3ccccc3F)ccc12)C1CC1 [SB-733371] | 10 | 0 | 38 | 0 | 0 | 11 | 0 | 2 | 17 | 0 |
| O=c1cc(N2CCOCC2)nc2n(Cc3ccc(F)c(Cl)c3)ccn12 [GSK2297099] | 0 | 0 | 0 | 24 | 0 | 0 | 0 | 0 | 7 | 8 |
